IL-1B inflam inh: blocks inflammasome-driven IL-1 beta release; 360,000 tested, 4.7% active; activity change, % at 57.5 µM; AID 743279; THP-1 LPS/ATP IL-1B secretion, AlphaLISA, 16 h; hits give low values; in the data active = activity change below about -50%; inconclusive = mostly about -30% to -49%
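THP-1 cells pretreated 1 hr with compounds (up to 57.5 uM final), then stimulated with LPS (250 ng/mL final) plus ATP (1.25 mM final); secreted IL-1B measured by AlphaLISA after 16 hr, decreased signal indicating inhibition.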
HT1080NT lethal: kills 2HG-producing HT-1080-NT fibrosarcoma cells; HT-1080-NT fibrosarcoma viability, CellTiter-Glo ATP luminescence, 48 h; Potency, µM (highest dose often 46.1 µM), inactives show top-dose activity, negative = less viability, hits mostly cytotoxic; 360,000 tested, 1.6% active; AID 686970;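 note: NT is the 2HG producing partner of a matched IDH1 knockdown line; potency is the fitted concentration of half-maximal effect; 0% = DMSO-treated cells and -100% = media-only wells without cells; nearly all actives have a fitted effect of over 55% in size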
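Viability by CellTiter-Glo luminescence after 48 h compound exposure at 37C of HT-1080-NT cells (750/well, RPMI, 5% FBS). % activity scaled between DMSO wells and medium-only wells, then curve-fitted and categorized by curve class.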
HT1080 IDH1KD tx: HT-1080 IDH1 knockdown cell toxicity (counter line) | HT-1080 IDH1 knockdown viability, ATP luminescence, 48 h | Potency, µM (doses to about 46.1 µM), for inactives: at the top dose activity, negative = toxicity, usual class: cytotoxic | 360,000 tested, 2% active | AID 686971;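 note: potency is the fitted concentration of half-maximal effect; 0% = DMSO wells and -100% = cell-free medium wells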
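In this qHTS, HT-1080 cells depleted of IDH1 are exposed for 48 h at 37 °C to compound titrations. Toxicity is scored from CellTiter-Glo luminescence, with DMSO as full viability and medium alone as none.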
ALOX12 inh: blocks human arachidonate 12S-lipoxygenase. AID 1671190. Potency, µM (series often up to 108 µM), for the others: at the highest dose activity change, negative = inhibition, hits mostly inhibitors. P18054. 580,000 tested, 1.1% active. purified 12hLO, xylenol orange hydroperoxide absorbance; note: potency is the fitted concentration of half-maximal effect
Target sequence (P18054 whole entry, looked up): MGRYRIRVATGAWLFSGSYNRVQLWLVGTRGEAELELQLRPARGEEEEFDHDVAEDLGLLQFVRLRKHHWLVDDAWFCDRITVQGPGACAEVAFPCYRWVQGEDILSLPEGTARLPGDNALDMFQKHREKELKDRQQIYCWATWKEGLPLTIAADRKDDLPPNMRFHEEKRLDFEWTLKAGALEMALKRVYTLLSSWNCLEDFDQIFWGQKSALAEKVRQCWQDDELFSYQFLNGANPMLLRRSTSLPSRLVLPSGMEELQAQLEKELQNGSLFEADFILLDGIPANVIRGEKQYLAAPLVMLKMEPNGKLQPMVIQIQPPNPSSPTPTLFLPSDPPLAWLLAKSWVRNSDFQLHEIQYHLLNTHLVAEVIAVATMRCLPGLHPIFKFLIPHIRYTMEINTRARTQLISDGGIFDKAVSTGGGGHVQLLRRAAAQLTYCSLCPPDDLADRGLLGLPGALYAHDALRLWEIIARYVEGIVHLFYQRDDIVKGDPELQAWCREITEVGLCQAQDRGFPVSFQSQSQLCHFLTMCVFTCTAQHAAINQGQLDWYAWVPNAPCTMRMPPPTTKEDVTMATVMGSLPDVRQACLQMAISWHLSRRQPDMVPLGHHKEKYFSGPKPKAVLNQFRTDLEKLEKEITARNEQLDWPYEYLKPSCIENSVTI
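Hydroperoxide product was detected by ferrous iron/xylenol orange as the 573 to 405 nm absorbance ratio. Arachidonic acid at 40 uM (final) was turned over for 30 min at room temperature by 150 nM human 12hLO, pH 7.0 Hepes buffer, after 15 min compound preincubation.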
TDP1 cell noCPT: qHTS for Inhibitors of human tyrosyl-DNA phosphodiesterase 1 (TDP1): qHTS in cells in absence of CPT; Potency, µM (highest dose often 46.2 µM), without a hit: at the top dose activity change, negative = growth inhibition, most hits filed as inhibitors; 420,000 tested, 15% active; AID 686978, 2013; DT40 Tdp1-/- hTDP1 cells, no CPT, ATP luminescence, 48 h; note: potency is the fitted concentration of half-maximal effect; nearly all actives have a fitted effect of over 55% in size
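Readout: luminescence from CellTiter-Glo after 30 min in the dark at RT. Cells: DT40 Tdp1-/- with stable hTDP1, 400/well. Exposure: compounds alone, ≥48 hr, 37 °C.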
TDP1 cell CPT: growth inhibition of DT40 Tdp1-/-;hTDP1 cells with camptothecin (screen for TDP1 inhibitors); 420,000 tested, 12% active; chicken DT40 Tdp1-/-;hTDP1 cells + 20 nM CPT, ATP luminescence, 48 h; Potency, µM (series often up to 46.2 µM), for the others: at the highest dose activity change, negative = growth inhibition, most hits filed as inhibitors; AID 686979; note: potency is the fitted concentration of half-maximal effect; nearly all actives have a fitted effect of over 55% in size
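Chicken DT40 Tdp1-/- cells complemented with human TDP1, 400 cells/well, exposed to compounds plus 20 nM camptothecin for at least 48 h at 37 C; viability read as ATP content by CellTiter-Glo luminescence.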
Active calls of the source: *; ? = inconclusive; · = no result shown; [ ] = dose if it differs, or a comment. The full list was thinned out, with hits kept by preference. Unless noted, calls come from the whole dose curve; as a rule, active = well fitted curve in the direction sought with a large enough effect; inconclusive = small, poorly fitted or top-dose-only effect, or another doubt; inactive = no such curve, though single readings can be large; an effect the other way counts as inactive or inconclusive. Unless noted, % is set by controls: 0 for no effect and ±100 for the full control effect.

SMILES	IL-1B inflam inh	HT1080NT lethal	HT1080 IDH1KD tx	ALOX12 inh	TDP1 cell noCPT	TDP1 cell CPT
COc1cc(/C=C/c2nc3ccccc3c(=O)n2-c2ccccc2O)ccc1O	-65.8*	?	?	?	?	?
O=C(Nc1ccc(OC(F)(F)F)cc1)Oc1ccccc1N1CCCCC1	-6.8	8.8%	1.2%	0.0%	?	?
COC(=O)C1=C(c2ccccc2OCc2ccccc2)C[C@@H]2CC[C@H]1N2C(=O)NCCN1CCOCC1	-6.6	18.4%	2.0%	-57.2%	-25.3%	-22.6%
O=C(O)c1ccccc1-c1ccc(C=C2C(=O)N(c3ccccc3)C(=S)N(c3ccccc3)C2=O)o1	-12.2	1.4%	3.7%	31.6µM*	1.5%	?
C[C@]12CCC3C(CC[C@H]4C[C@H](OC(=O)c5cccnc5)CC[C@]34C)C1CCC2=O (stereo partly drawn)	20.6	-6.3%	-11.7%	?	23.1µM*	?
O=[N+]([O-])c1ccc(Cl)c(Cl)c1Cl	-19.3	-0.1%	1.2%	1.0%	-3.2%	2.5%
CCN(CC)C(=O)c1ccc(NC(=O)c2cccc(S(=O)(=O)N3CCN(Cc4ccccc4)CC3)c2)cc1	?	-10.0%	-28.0%	-1.5%	13µM*	18.4µM*
O=C1CS(=O)C2(CCNCC2)N1C1CCCC1 (stereo not drawn)	·	·	·	9.1%	·	·
CCOc1ccc(NC(=O)CSc2oc(-c3ccccc3)nc2S(=O)(=O)c2ccc(Cl)cc2)cc1	·	·	·	?	20.6µM*	7.31µM*
COC(=O)C1=C(c2ccc(F)cc2F)C[C@@H]2CC[C@H]1N2C(=O)N1CCCC1	21.2	12.7%	1.7%	-3.4%	8.2µM*	?
COc1ccc(S(=O)(=O)N(C)C[C@H]2Oc3c(NC(=O)NC4CCCCC4)cccc3C(=O)N([C@H](C)CO)C[C@@H]2C)cc1	-55.3*	-2.7%	-13.0%	3.3%	?	?
O=c1[nH]c(O)c(N=Nc2cccc(S(=O)(=O)N3CCOCC3)c2)c(=O)[nH]1	10.3	5.5%	6.2%	-16.0%	16.3%	-10.0%
CCCN(CCC)c1c([N+](=O)[O-])cc(S(N)(=O)=O)cc1[N+](=O)[O-]	·	·	·	?	30.6µM*	?
Nc1c(C(=O)NCCN2CCOCC2)c2nc3ccccc3nc2n1Cc1ccccc1	·	-5.8%	-4.5%	?	23.1µM*	?
Oc1cccc(Nc2ncnc3sc4c(c23)CCCC4)c1	·	·	·	?	14.6µM*	16.4µM*
COc1ccc(-c2cn(C[C@H]3CC4CCN3C[C@@H]4C(=O)NCc3ccc(F)cc3)nn2)cc1 (stereo partly drawn)	·	·	·	-1.0%	·	·
O=C1NCCN2CC3(CCNCC3)CC12 (stereo not drawn)	·	·	·	62.2%	·	·
O=C(COc1ccc(F)cc1)N1CCN(CCc2ccncc2)CC1	·	·	·	-9.4%	·	·
Cn1cc(C(=O)Cn2cnc3ccccc32)c2ccccc21	·	·	·	37.4%	·	·
C=CCNC(=O)CSC(c1ccc(F)cc1)c1ccc(F)cc1	·	·	·	4.5%	·	·
CCC(C)C1NC(=O)C(C(C)=O)=C1O (stereo not drawn)	25.7	20.6%	1.0%	-15.9%	?	16.4µM*
CC(C)(C)n1nnnc1C(c1ccnc2ccccc12)N1CCC2(CC1)C(=O)NCN2c1ccccc1 (stereo not drawn)	-8.9	-0.8%	5.0%	?	?	?
COC(=O)C1=C(c2ccc(OC(F)(F)F)cc2)C[C@@H]2CC[C@H]1N2C(=O)N1CCOCC1	0.0	-18.2%	2.4%	29.6%	1.84µM*	2.59µM*
CN(C)c1ccc(C(=O)NC[C@H]2C[C@@H]3CCN2C[C@@H]3CN2CCN(c3ccc(F)cc3)CC2)cc1	·	·	·	62.8%	·	·
NNC(=O)CN1C(=O)CN=C(c2ccccc2)c2cc(Br)ccc21	·	8.8%	10.9%	174.9%	-8.7%	1.9%
SMILES	IL-1B inflam inh	HT1080NT lethal	HT1080 IDH1KD tx	ALOX12 inh	TDP1 cell noCPT	TDP1 cell CPT
CCOc1cc2c(cc1OCC)-n1cccc1C(c1cccc([N+](=O)[O-])c1)NC2 (stereo not drawn)	-15.6	-9.5%	0.0%	?	18.4µM*	23.1µM*
NCCc1nc2ccccc2s1	22.6	-6.9%	-1.8%	33.4%	10.4%	4.9%
Clc1cccc(N2Cc3cc(-c4ccccc4)ccc3-n3nncc3C2)c1	-110.3*	10.3µM*	10.3µM*	-54.6%	3.66µM*	2.59µM*
CCNC(=O)N1Cc2ccccc2-n2nncc2C1	6.7	8.9%	7.6%	-29.0%	-3.3%	3.4%
C=CCNC(=O)c1c(N)n(Cc2ccccc2)c2nc3ccccc3nc12	·	·	·	-36.0%	·	·
CC(=O)Nc1ccc(S(=O)(=O)NC[C@H]2C[C@@H]3CCN2C[C@@H]3c2cc(-c3ccccc3)nn2C)cc1	·	·	·	6.5%	·	·
COc1cc2c(cc1OCC1CCCC1)N([S+](=O)([O-])c1cccc(C(F)(F)F)c1)CC21CCN(CC(=O)O)CC1	·	·	·	68.4%	·	·
CN1C(=O)CN=C(c2ccc(Cl)cc2)c2cc(Cl)ccc21	-20.7	?	?	-29.4%	?	12.3%
CCCCN(CC)c1c([N+](=O)[O-])cc(C(F)(F)F)cc1[N+](=O)[O-]	·	·	·	·	18.4%	-4.5%
O=C(Oc1ccnc2cc(Cl)ccc12)N1CCOCC1	-19.5	-0.6%	-1.1%	1.3%	?	-22.2%
O=Cc1c(C(=O)O)n(Cc2ccc(Cl)cc2)c2ccccc12	0.0	-1.0%	11.6%	11.2µM*	-8.8%	4.9%
Cc1cccc(CCN)c1	·	·	·	25.6%	·	·
Cn1nc(-c2ccc3ccccc3c2)cc1[C@H]1CN2CC[C@H]1C[C@@H]2CNS(=O)(=O)c1ccccc1	·	·	·	42.3%	·	·
COc1c(OP2(=S)OCC(C)(C)CO2)cnn(C2CCCCC2)c1=O	-13.0	-2.8%	-6.9%	-3.5%	20.6µM*	23.1µM*
O=C(NCC1=C(c2ccc3ccccc3c2)C[C@@H]2CC[C@H]1N2Cc1ccco1)c1ccc([N+](=O)[O-])cc1	-71.4*	-20.2%	?	?	16.4µM*	?
CN(CCc1ccccn1)C[C@H]1CN2CC[C@H]1C[C@@H]2CNC(=O)c1ccc(C(F)(F)F)cc1	·	·	·	63.5%	·	·
